Screens deposited in PubChem by National Center for Advancing Translational Sciences (NCATS).
BRCA1 expr up = BRCA1 expression activation; MCF7-BRCA1-FFLuc reporter, luminescence, 48 h; response scale: scaled: vehicle 0%, 10 µM genistein 100%; Potency, µM (titrated, usually from 46.1 µM), without a hit: at the highest dose activation, hits mostly activators; actives 1.1% (n = 380,000); AID 624202; active means well fitted activation curve with a large enough effect; inconclusive means small, poorly fitted or top-dose-only effect; inactive means no such curve, though single readings can be large or run the other way; further: potency means the concentration at half of the fitted maximal effect; nearly all actives have a fitted effect of over 80% in size
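Luminescence from a BRCA1-driven firefly luciferase in MCF7 cells was read after 48 h compound exposure at 37 C. Data normalized against DMSO and a 10microM genistein activation control, then curve-fitted across the titration.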
PKM2 act = PKM2 (human) enzyme activation. AID 1631. Potency, µM (series often up to 57.5 µM), inactives show at the highest dose activation, hits mostly activators. P14618. purified PKM2, Kinase-Glo ATP luminescence, activation; response scale: 0% is enzyme alone, no compound. actives 0.34% (n = 260,000); active means well fitted activation curve with a large enough effect; inconclusive means small, poorly fitted or top-dose-only effect; inactive means no such curve, though single readings can be large or run the other way; further: potency means the concentration at half of the fitted maximal effect; on the % scale 0 is the no-effect control and ±100 the full control effect; nearly all actives have a fitted effect of over 55% in size
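hPK-M2, >95% pure; 0.1 mM ADP / 0.5 mM PEP final; imidazole pH7.2 buffer w/ 7 mM MgCl2, 50 mM KCl; 1 h RT; Kinase-Glo lum. Intermediate enzyme activity for dual inhibitor/activator qHTS.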
TSG101-PTAP inh = blocks PTAP/TSG101 interaction to inhibit HIV-1 budding; Q99816; Fluorescence polarization, FITC-PTAP peptide / Tsg101 binding; Potency, µM (doses to about 115 µM), inactives show top-dose activity change, negative = inhibition, actives largely listed as inhibitors; 340,000 tested, under 10 active; AID 493005; active means well fitted inhibition curve with a large enough effect in the main read-out, with a control signal flat, not every such curve was filed as active; inconclusive means small, poorly fitted or top-dose-only effect, or effect the other way, or a change in a side signal; inactive means no such curve, though single readings can be large or run the other way; further: potency means the concentration at half of the fitted maximal effect; % of control where 0% means no effect
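Compounds were pin-transferred onto Tsg101 binding domain (10 uM final) in HEPES pH 7.5 buffer, then FITC-PTAP peptide was added at 50 nM final. After 20 min at RT, polarization reported peptide displacement across a qHTS concentration series.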
TRPML1 blocker = inhibitors of human TRPML1 channel | TRPML1-inducible cells, Ca2+ dye fluorescence, FDSS; active compounds read low; inhibition of EC80 agonist-evoked calcium signal | activity change, negative = inhibition, % (no concentration beside the values) | actives 0.02% (n = 390,000); in the data active means activity change below about -50%; inconclusive means between about -30% and that limit;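 further: stimulus is agonist 54-4 at its EC80 concentration; on the % scale 0 is the no-effect control and ±100 the full control effect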
Target sequence (Q9GZU1 whole entry, looked up): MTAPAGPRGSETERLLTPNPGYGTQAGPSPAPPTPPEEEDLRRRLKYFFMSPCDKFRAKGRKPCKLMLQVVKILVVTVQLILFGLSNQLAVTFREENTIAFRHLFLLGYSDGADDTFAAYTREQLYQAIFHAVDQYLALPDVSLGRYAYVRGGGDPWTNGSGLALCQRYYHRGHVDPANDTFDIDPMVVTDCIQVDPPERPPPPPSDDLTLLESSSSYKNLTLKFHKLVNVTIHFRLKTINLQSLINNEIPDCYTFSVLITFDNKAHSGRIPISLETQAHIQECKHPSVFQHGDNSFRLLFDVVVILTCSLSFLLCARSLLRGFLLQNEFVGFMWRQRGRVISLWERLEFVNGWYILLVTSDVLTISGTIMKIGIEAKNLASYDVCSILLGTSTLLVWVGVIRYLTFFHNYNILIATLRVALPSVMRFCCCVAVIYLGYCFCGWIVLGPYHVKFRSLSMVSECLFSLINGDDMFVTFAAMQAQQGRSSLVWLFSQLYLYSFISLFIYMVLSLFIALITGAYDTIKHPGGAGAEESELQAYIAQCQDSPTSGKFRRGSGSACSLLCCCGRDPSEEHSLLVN
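Calcium fluorescence in TRPML1-DL cells induced overnight with Tet: a 110 s read after compound pin addition, then a 110 s antagonist read after challenge with 54-4 at 4 uM final (EC80).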
TRPML1 ag = agonists of human TRPML1 channel; Q9GZU1; TRPML1-expressing cells, Ca2+ dye fluorescence, FDSS; activation, % (no concentration beside the values); actives 0.12% (n = 410,000); AID 624414; further: 0% is about no effect
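Tetracycline-induced TRPML1-DL cells are seeded and incubated overnight before loading with a no-wash Ca2+ dye and quencher. Agonist activity is taken from the 110 s fluorescence read following compound pin-transfer on an FDSS, before EC80 54-4 challenge.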
IL-2 act = activates IL-2 in a cell-based reporter assay | IL-2 activation reporter assay, cell-based qHTS; stimulated with anti-CD3/CD4/CD28 beads; in transgenic mouse T cells | actives 0.065% (n = 360,000) | AID 652025 | activation, % (series mostly up to about 46 µM); further: 0% is about no effect
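Unstimulated transgenic mouse T cells, 750 per well, received compound and, after 60 minutes, anti-CD3/anti-CD4 bead plus anti-CD28 stimulation. EGFP and DsRed were quantified after 18 hours.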
* hit, by the source's call; ? = inconclusive; · = not tested or not shown; ! = not confirmed by another sample. Hits are enriched below; roughly 1.3% of the tested compounds scored in any of these assays. Unless noted, no stated cut-off is given here; in the data, active means activation above about 50%; inconclusive means mostly about 30% to 49%; inactive means weaker than that.

SMILES	BRCA1 expr up	PKM2 act	TSG101-PTAP inh	TRPML1 blocker	TRPML1 ag	IL-2 act
O=S(=O)(c1ccc(OCC(O)CNCc2ccco2)c(Cl)c1)N1CCOCC1 (stereo not given)	-1%	4µM*	1%	9	1	0
CCOC(=O)c1ccc(NC(=O)Nc2ccccn2)cc1	5µM*	-10%	2%	-7	3	0
CCCCCCCCNc1ccc(/C=C/c2ccnc3ccccc23)cc1	-2%	·	·	·	0	·
Oc1ccc(Nc2nc(-c3ccc4ccccc4c3)cs2)cc1	·	-12%	·	·	·	·
CCCc1nn2c(=O)cc(COC(=O)c3ccc(NC(=O)c4cccs4)cc3)nc2s1	·	·	·	-18	1	·
O=C(CSc1nc(-c2ccccc2)ns1)N1CCOCC1	4µM*	0%	-12%	-3	0	0
O=C(Nc1ccc(Cl)cc1Cl)C1=Cc2ccccc2OC1	10µM*	1%	-15%	-4	-1	0
NC(=O)CSc1ccc2nnc(-c3ccncc3)n2n1	11%	·	·	·	-1	·
CN1CCN(C(=O)c2cc(-c3ccccc3)on2)CC1	7.9µM*	4%	1%	-23	1	-1
CCOC(=O)c1ccc(NC(=O)c2nn(CC)cc2Br)cc1	?	3%	-2%	15	-1	-3
CC(CCc1ccccc1)NC(=O)Cn1ncc2c3ccccc3n(Cc3ccccc3F)c2c1=O (stereo not given)	·	·	·	8	-1	·
CC(C)(C)c1cc(C(C)(C)C)c2oc(=O)c(-c3nc4ccccc4[nH]3)cc2c1	·	·	·	-16	0	·
Oc1ccc(N=Nc2ccccc2)cc1	8.9µM*	·	-1%	-5	1	-2
CCCCOc1ccc(CNC(=O)C2CCCN(c3nnc(-n4c(C)ccc4C)s3)C2)cc1 (stereo not given)	18%	·	·	49	1	·
COc1cccc(CNc2nc3nc(C)c(Cl)c(C)n3n2)c1	11µM*	10%	0%	-8	1	-2
CC1CCCN(c2ccc(C(=O)NCc3cccs3)cn2)C1 (stereo not given)	10µM*	-1%	-5%	-2	1	0
N=c1ccn(CC(=O)c2ccc(-c3ccccc3)cc2)cc1	-58%	-6%	0%	-16	-1	-1
O=C(COC(=O)c1c(F)cccc1Cl)NC1CCCCC1	11µM*	·	-4%	3	0	0
COCCOC(=O)C(C#N)c1nc2ccccc2nc1N1CCN(Cc2ccccc2)CC1 (stereo not given)	-18%	12%	-2%	2	2	1
COc1ccc(C2Nc3ccccc3C(=O)N2Cc2ccco2)cc1CN1C(=O)c2ccccc2C1=O (stereo not given)	-32%	20µM*!	-3%	17	2	-1
Cc1ccc(CNC(=O)CCS(=O)(=O)c2cc(Br)cc3c2N(C(=O)C2CC2)CC3)o1	-10%	7.9µM*	-3%	-11	0	0
Cc1cc(C)c2nc(N3CCCC(C(=O)NCCN4CCOCC4)C3)sc2c1 (stereo not given)	2.8µM*	-1%	-8%	3	0	-3
Cc1ccc2oc(Nc3nc(-c4ccccc4)cc(=O)[nH]3)nc2c1	3.5µM*	0%	2%	1	3	1
Fc1ccc(CSc2nnc3ccccn23)c(Cl)c1	10µM*	2%	-2%	14	0	-1
COc1cc(OC)c(-c2c3cc(O)c(=O)cc-3oc3cc(O)c(O)cc23)cc1OC	-35%	-8%	?	-10	112*	-1
Cc1cc(S(=O)(=O)Nc2ccc3c(c2)COC3=O)ccc1F	11%	11µM*	3%	-5	0	0
Cc1cccc(NC(=O)COc2ccccc2C(=O)Nc2ccccc2)c1	0%	·	·	·	0	·
COc1ccc(OC)c(NC(=O)N2CCC(CN3CCCCC3)CC2)c1	·	·	·	-6	0	·
